# Test results taken from PubChem BioAssay AID488911 (Broad Institute, 2010).
# Results with a measured potency or affinity are listed apart. Calls of active or inactive are those of the source.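 The calls were made as follows: active = falling signal whose fitted half-effect dose is at or below ten times the top valid dose; inconclusive = flat fit showing a moderate drop, or a poor fit; inactive = the rest.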
# Assay: mammalian cell toxicity in NIH-3T3 fibroblasts, dose response, cytotoxicity control for antifungal resistance reversal project, Alamar Blue, dry powder, set 2 (AID 488911)
# Conditions: NIH-3T3 viability with fluconazole, 48 h; series mostly up to 26 µM
row,Compound,outcome
1,O=C(Nc1ccc(Cl)cc1)N1CCN(c2ccnc3cc(Cl)ccc23)CC1,inactive
2,O=C(C1CCCCC1)N1CCN(c2ccnc3cc(Cl)ccc23)CC1,inactive
3,CC(C)CC(=O)N1CCN(c2ccnc3cc(Cl)ccc23)CC1,inactive
4,O=C(c1ccc(Cl)cc1)N1CCN(c2ccccn2)CC1,inactive
5,Cc1cc(N2CCN(C(=O)c3ccc(Cl)cc3)CC2)c2ccccc2n1,inactive
6,O=C(c1ccc(Cl)nc1)N1CCN(c2ccnc3cc(Cl)ccc23)CC1,inactive
7,O=C(c1ccc(Cl)cc1)N1CCCN(c2ccnc3cc(Cl)ccc23)CC1,inactive
8,CC(C)C(=O)N1CCN(c2ccnc3cc(Cl)ccc23)CC1,inactive
9,O=C(c1ccc(Cl)cc1)N1CCNCC1,inactive
10,O=C(C1CCCC1)N1CCN(c2ccnc3cc(Cl)ccc23)CC1,inactive
11,O=C(C1CCC1)N1CCN(c2ccnc3cc(Cl)ccc23)CC1,inactive
12,O=C(c1ccc(Cl)cc1)N1CCN(c2ncnc3nc[nH]c23)CC1,inactive
